Tested on: VDR:RXRa (NR concentration 270 nM, RXRa partner concentration 90 nM)
Test: PBM binding z-score (relative to random genomic background probes); higher = stronger binding; sequences stand for … in GC…GCGATTGACAGCGTAGAATGAAGG
Experimental: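 Protein-binding microarray (Agilent 4x180K custom design, double-stranded 60-nt probes: 5' GC cap, 34-nt variable region, 24-nt constant primer region; full probe sequence given). Purified or IVT nuclear receptor:RXRα heterodimers (3:1 NR:RXRα, mostly 270:90 nM) or homodimers were incubated for 1 h in PBS with 2% milk and no ligand, then detected with Alexa488 antibodies. Fluorescence from o1-orientation probes (~5 replicates averaged) was converted to z-scores against 500 random hg19 background probes. Variable regions are seed direct-repeat (DR0–DR5) sites, all their single-nucleotide variants and half-site ablations.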

With CTATGTAGGTGAAGGGGGTCATTCAGTTTGAAAG as the sequence, how does the PBM binding z-score read?
Its PBM binding z-score is 7.13.

With ATATGTGGGTTAGGGTCATTCAGAAAGTAGGGAA as the sequence, how does the PBM binding z-score read?
The PBM binding z-score was 4.97.

ATCGAAAGGTCGAAGGTGAGTACACCCACCCGAA was tested. Which PBM binding z-score did it give?
Its PBM binding z-score is 3.97.

With CTATGTAGGTTAAGGGGGTCGTTCAGTTTGAAAG as the sequence, how does the PBM binding z-score read?
The PBM binding z-score was 6.43.

How did the PBM binding z-score turn out when AGTCAAAGTTGATCTAGGTAACGTAAGATATGCT was run?
Its PBM binding z-score is 0.0495.

Which PBM binding z-score does the source give for CGAACTAGGACACCAGGACAGTGAAGAGGTTGGA here?
Its PBM binding z-score is -0.285.

GCTGCTAGGTCAACTGAGGGTCAGCTAAAGCTCG was tested. Which PBM binding z-score did it give?
The PBM binding z-score was 4.26.

For ATCGAACGGTCGACGAGGTGAGTATACACCGTTT, which PBM binding z-score is on record?
Its PBM binding z-score is 0.299.

With CGTCCAAGGTCAAGCTCAGTGAAAGAGACTCGAA as the sequence, how does the PBM binding z-score read?
The PBM binding z-score was 4.06.

For CGAACTAGGTCAATGGACAGTGAAAGGCGACGTA, which PBM binding z-score is on record?
Its PBM binding z-score is 0.802.

How did the PBM binding z-score turn out when CGTCAAAGTTCAAGGTTACGTAACAGAAAGCAGC was run?
Its PBM binding z-score is 4.31.

With CGGACTGGGGCAAAGGTTACCATACTCAGTACGA as the sequence, how does the PBM binding z-score read?
Its PBM binding z-score is 1.9.

For CTCGAAAGGTCGGTTGAGGTGACTATACGGATAA, which PBM binding z-score is on record?
The PBM binding z-score was 2.77.

Which PBM binding z-score does the source give for CTATGTCGGTTAAGGGGGTCATTCAGTTTGAAAG here?
Its PBM binding z-score is 6.77.

How did the PBM binding z-score turn out when CTAGGTAGGTTAAGGGGGTCATTCAGTTTGAAAG was run?
The PBM binding z-score was 7.24.

With CAAACTAGGTCACAGAGGGCAAAGTCCGTGCGTA as the sequence, how does the PBM binding z-score read?
The PBM binding z-score was 7.09.

With CGTCCAAGGTCAAGGGCAGTGAAAGAGACTCGAA as the sequence, how does the PBM binding z-score read?
Its PBM binding z-score is 3.68.

How did the PBM binding z-score turn out when GCTGCTAGGTCAACTGAAGGTCAGCTAAAGCTCG was run?
Its PBM binding z-score is 4.15.

For GCTGCAAGGTCAACTGATGGTCAGCTAAAGCTCG, which PBM binding z-score is on record?
Its PBM binding z-score is 4.66.

How did the PBM binding z-score turn out when CGTCAAAGTTCAACTAAGTTAACGTAAAGCACGC was run?
The PBM binding z-score was 5.16.

How did the PBM binding z-score turn out when CGAACTAGGTCACCAGGCCAGTGAAGAGGTTGGA was run?
The PBM binding z-score was 1.71.

For TCGAGTAGATTACGGGGGCATTCAGGGATGAAGA, which PBM binding z-score is on record?
The PBM binding z-score was 2.83.

CGAACTAGGTTAAAGGACAGTGAAAGGCGACGTA was tested. Which PBM binding z-score did it give?
The PBM binding z-score was -0.216.

How did the PBM binding z-score turn out when GCTGCTAGGTCAACTGATGGTGAGCTAAAGCTCG was run?
The PBM binding z-score was 1.13.

With CGAACTAGGTCACCAGGACCGTGAAGAGGTTGGA as the sequence, how does the PBM binding z-score read?
Its PBM binding z-score is 2.4.

With CGTCCAAGGTCAATTCTAGGTCAGTGAAAGCATT as the sequence, how does the PBM binding z-score read?
Its PBM binding z-score is 4.61.

How did the PBM binding z-score turn out when CCTAGTGGGCCAAAGGTCATTGATTCCAATGCTC was run?
Its PBM binding z-score is 4.68.

For GGAACTAGGGCAAAGTTGATAGCATCTGTCGACG, which PBM binding z-score is on record?
Its PBM binding z-score is -0.0768.

Which PBM binding z-score does the source give for CGAACTAGGTCACAAGGACAGTGAAGAGGTTGGA here?
The PBM binding z-score was 1.83.

Which PBM binding z-score does the source give for CGAACTAGGTCACCAGGTCAGTGAAGAGGTTGGA here?
Its PBM binding z-score is 3.92.

With CTAAGTAGGTTAAGGGGGTCATTCAGTTTGAAAG as the sequence, how does the PBM binding z-score read?
The PBM binding z-score was 7.19.

CGAAGTAGGTCAAAGGACAGTGAAAGGCGACGTA was tested. Which PBM binding z-score did it give?
The PBM binding z-score was 1.9.

With CCTGCTAGGTCAATGGTCAGCTAAAGCAGCTCGC as the sequence, how does the PBM binding z-score read?
Its PBM binding z-score is 1.02.

Which PBM binding z-score does the source give for TAGCCTCGGTCATTGGGCCAGTATAGTACGCATC here?
The PBM binding z-score was -0.539.

With CGAACTGGGTCACCAGGACAGTGAAGAGGTTGGA as the sequence, how does the PBM binding z-score read?
The PBM binding z-score was 2.13.

AGAATGAGGTTACACGTAGATCAGGGAAGAAAGT was tested. Which PBM binding z-score did it give?
The PBM binding z-score was 1.67.

For CGTCAAAGTTCACCTAAGGTAACGTAAAGCACGC, which PBM binding z-score is on record?
Its PBM binding z-score is 4.82.

ATATGGAGGTTAAGGGTCATTCAGGTTGGTTCGC was tested. Which PBM binding z-score did it give?
The PBM binding z-score was 6.32.

With CGAACTAGGTCACTAGGACAGTGAAGAGGTTGGA as the sequence, how does the PBM binding z-score read?
Its PBM binding z-score is 1.18.

With CGAACTAGGTCAGAACAGTACAGTGAAGGATGAT as the sequence, how does the PBM binding z-score read?
The PBM binding z-score was 0.879.
